# Assay results taken from PubChem BioAssay (EPA / NIEHS).
# Active and inactive are the calls of the source. The calls were made as follows: active = hit-call score of the fitted dose curve at least 0.9, where 1 is the maximum; inactive = score below 0.9.
# Experiment: APR_HepG2_CellLoss_1hr: Apredica 1-hour HepG2 Assay for Cell Loss (AID 2282668);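 also: curves fitted both ways against DMSO so gain or loss of cells counts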
# Settings: high-content imaging
# Procedure: APR_HepG2_1hr is a cell-based, multiplexed-readout assay that uses HepG2, a human liver cell line, with measurements taken at 1 hour after chemical dosing in a 384-well plate.APR_HepG2_CellLoss_1hr is one of 10 assay component(s) measured or calculated from the APR_HepG2_1hr assay. It is designed to make measurements of cell number, a form of viability reporter, as detected with fluorescence intensity signals by HCS Fluorescent Imaging technology.Data from the assay component APR_HepG2_CellLoss_1hr was analyzed into 1 assay endpoint. This assay endpoint, APR_HepG2_CellLoss_1hr, was analyzed with bidirectional fitting relative to DMSO as the negative control and baseline of activity. Using a type of viability reporter, measures of all nuclear dna for gain or loss-of-signal activity can be used to understand the viability at the cellular-level. Furthermore, this assay endpoint can be referred to as a secondary readout, because this assay has produced multiple assay endpoints where this one serves a viability function. To generalize the intended target to other relatable targets, this assay endpoint is annotated to the cell cycle intended target family, where the subfamily is proliferation.
# Cells were treated with dimethyl sulfoxide (DMSO) as a solvent control at a final concentration of 0.5% v/v or with compounds in DMSO with a resulting final DMSO concentration of 0.5% v/v. Compound treatment was done at concentrations of 0.39, 0.78, 1.56, 3.12, 6.24, 12.5, 25, 50, 100, and 200 uM in duplicate on each plate. Cells were treated with compounds for 1, 24, or 72 hr. Carbonyl […] m-chloro-phenylhydrazone (CCCP) and taxol were used as positive controls for mitochondrial function and cytoskeletal stability, respectively; DMSO served as the negative control for this experiment. Cells were fixed by the direct addition of 50 uL formaldehyde in Hank's Balanced Salt Solution (HBSS) to a final concentration of 3.7%. After incubation in the fixation medium for 30 min at room temperature (293-298 K), cells were rinsed twice with HBSS and treated with cell permeabilization buffer (16 uL of 0.5% Triton X-100) for 10 min at room temperature (293-298 K) before labeling. For mitochondrial membrane potential and mitochondrial measurements, pre-fixed cells were incubated with 50 uL of MitoTracker Red CMXRos (Invitrogen) at a concentration of 250 nM for 30 min before fixation. In the remaining cases, post-fixed cells were labeled by incubation with a multiplexed mixture of primary antibodies in HBSS for 60 min at room temperature (293-298 K) to detect immunoreactivity of c-Jun (1:500), phospho-histone H3 (1:100), phospho-histone H2A.x (1:200), p53 (1:400), alpha-tubulin (1:200) and Hoechst 33342 (2 ug/mL). Cells were labeled for multiplexed imaging on two separate plates: a) Hoechst 33342, MitoTracker Red, phospho-histone H3, and alpha-tubulin, and b) Hoechst 33342, phospho-histone H2A.x, and c-Jun. A final rinse with HBSS (50 uL) was performed before analysis. The primary and secondary antibodies for the proteins were phospho-histone H3 (rabbit anti-phospho-histone H3 and FITC-donkey anti-rabbit IgG), phospho-histone H2A.x (mouse anti-phospho-histone H2A.x and FITC-donkey anti-mouse IgG), c-Jun (rabbit anti-phospho-c-Jun and Cy3-donkey anti-rabbit IgG), p53 (sheep anti-p53 and Cy5-donkey anti-sheep IgG), alpha-tubulin (mouse anti-alpha-tubulin and Cy5-donkey anti-mouse IgG). These antibodies are available as the CellCiphr HepG2 assay kit (Millipore).Digital images of each well were captured using a Cellomics ArrayScan VTI (Thermo Scientific Cellomics) (0.8 NA objective, 0.63x optical coupler, and XF-93 filter set) at 20x magnification. The images were acquired using the autofocus feature of the ArrayScan instrument, which entails the following steps. First, the camera focuses on channel 1 (Hoechst 33342), where nuclei are identified. Second, a Z offset of 1 um is used for capturing mitochondria (MitoTracker Red). […]
SMILES,outcome,AC50
CC(C)(c1ccc(O)cc1)c1ccc(O)cc1,inactive,–
CCCCC(CC)COC(=O)c1ccccc1C(=O)O (stereo not given),inactive,–
CCCN(CCC)c1c([N+](=O)[O-])cc(C(F)(F)F)c(N)c1[N+](=O)[O-],inactive,–
CCCCOC(=O)C(C)Oc1ccc(Oc2ccc(C(F)(F)F)cn2)cc1 (stereo not given),inactive,–
CCOC(=O)NCCOc1ccc(Oc2ccccc2)cc1,inactive,–
C=CCOC(Cn1ccnc1)c1ccc(Cl)cc1Cl (stereo not given),inactive,–
c1ccc(Nc2ccccc2)cc1,inactive,–
O=C(O)C1(C(=O)Nc2ccc(Cl)cc2Cl)CC1,inactive,–
CCCCOC(=O)[C@@H](C)Oc1ccc(Oc2ccc(C(F)(F)F)cn2)cc1,inactive,–
CCCOC(=O)NCCCN(C)C,inactive,–
COc1c(Cl)ccc(Cl)c1C(=O)O,inactive,–
c1ccc2[nH]c(-c3cscn3)nc2c1,inactive,–
CCOC(=O)COc1cc(-n2ncc(C(F)(F)F)c(C)c2=O)c(F)cc1Cl,inactive,–
CCOC(=O)[C@H](C)Oc1ccc(Oc2nc3ccc(Cl)cc3o2)cc1,inactive,–
CCOC(=O)C(C)Oc1ccc(Oc2nc3ccc(Cl)cc3o2)cc1 (stereo not given),inactive,–
COC(=O)c1ccc(CNS(C)(=O)=O)cc1S(=O)(=O)NC(=O)Nc1nc(OC)cc(OC)n1,inactive,–
CCCOC(=O)c1ccc(C(=O)OCCC)nc1,inactive,–
CN(C)C(=O)Nc1ccc(Cl)c(Cl)c1,inactive,–
CC(C)(C)[C@@H](O)[C@@H](Cc1ccc(Cl)cc1)n1cncn1,inactive,–
CCN(CC)C(=O)c1cccc(C)c1,inactive,–

SMILES,outcome,AC50
S=C(S)NCCNC(=S)S.[Mn+2].[S-]C([S-])=NCCN=C([S-])[S-].[Zn+2],inactive,–
CCCCCCC(C)OC(=O)COc1nc(F)c(Cl)c(N)c1Cl (stereo not given),–,113 µM (active)
CCCCC(CC)CN1C(=O)C2C3C=CC(C3)C2C1=O (stereo not given),inactive,–
COC(=O)c1ccccc1C(=O)O,inactive,–
COC(=O)c1c(Cl)nn(C)c1S(=O)(=O)NC(=O)Nc1nc(OC)cc(OC)n1,inactive,–
COCCO,inactive,–
COC(=O)c1cccc(C)c1S(=O)(=O)NC(=O)Nc1nc(OCC(F)(F)F)nc(N(C)C)n1,inactive,–
CC1(C)C(C=C(Cl)Cl)C1C(=O)OCc1cccc(Oc2ccccc2)c1 (stereo not given),inactive,–
S=C([S-])NCCNC(=S)[S-].[Mn+2],inactive,–
N#CSCSc1nc2ccccc2s1,inactive,–
CSC(=O)c1cccc2nnsc12,inactive,–
Cc1nn(C)c(Oc2ccccc2)c1C=NOCc1ccc(C(=O)OC(C)(C)C)cc1,inactive,–
CCC(C)OC(=O)N1CCCCC1CCO (stereo not given),inactive,–
COC(=O)c1ccccc1S(=O)(=O)NC(=O)Nc1nc(OC(F)F)cc(OC(F)F)n1,inactive,–
Oc1ccc(C(c2ccc(O)cc2)C(Cl)(Cl)Cl)cc1,inactive,–
COC(=O)CSc1cc(N=c2sc(=O)n3n2CCCC3)c(F)cc1Cl,inactive,–
CCCCOCCOCCOCc1cc2c(cc1CCC)OCO2,inactive,–
COc1nc(C)nc(NC(=O)NS(=O)(=O)c2ccccc2OCCCl)n1,inactive,–
CCSC(=O)N(CC(C)C)CC(C)C,inactive,–
C#CCOC(=O)[C@@H](C)Oc1ccc(Oc2ncc(Cl)cc2F)cc1,inactive,–
